Data from article PMC5700166.

The sequences below were run against T1, GST-Dm-Relish (Drosophila melanogaster, UniProt Q94527 99-473) (assay: protein-binding microarray (PBM); PBM: ~300 nM protein, 6 mM HEPES pH 7.8, 80 mM KCl, 0.5 mM EDTA, 0.5 mM EGTA, 6% glycerol, 35 ng/ul poly-dIdC, 1% milk, 1 h, room temperature; Ap Aiptasia and Nv Nematostella (sea anemones) / Co Capsaspora / Aq Amphimedon (sponge) / Dm Drosophila / Hu human; RHD is the Rel homology domain; high values mean tight binding). Settings: dsDNA, one strand shown.
T1 sequence: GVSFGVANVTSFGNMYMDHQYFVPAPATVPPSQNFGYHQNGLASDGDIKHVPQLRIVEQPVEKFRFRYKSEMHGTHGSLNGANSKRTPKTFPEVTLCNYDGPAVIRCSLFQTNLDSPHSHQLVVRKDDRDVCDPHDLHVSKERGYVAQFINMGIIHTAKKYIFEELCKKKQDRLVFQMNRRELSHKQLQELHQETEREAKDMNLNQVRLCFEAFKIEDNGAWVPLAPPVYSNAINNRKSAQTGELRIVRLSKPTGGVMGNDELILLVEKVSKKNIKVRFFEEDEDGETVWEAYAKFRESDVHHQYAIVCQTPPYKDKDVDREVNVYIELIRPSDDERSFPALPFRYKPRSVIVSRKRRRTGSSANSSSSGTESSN

| Sequence | binding signal [z-score] |
| --- | --- |
| CCGATTAACATCAAAATTCCAGGTGATGTTAATCGGGTCTTGATTCGCTTGACGCTGCTG | 1.13 |
| CCGATTAACATCAGTAATTTACATGATGTTAATCGGGTCTTGATTCGCTTGACGCTGCTG | 6.73 |
| CCGATTAACATCAGGAAAGAACATGATGTTAATCGGGTCTTGATTCGCTTGACGCTGCTG | 3.57 |
| CCGATTAACATCACGTGGATTCCTGATGTTAATCGGGTCTTGATTCGCTTGACGCTGCTG | 1.66 |
| CCGATTAACATCACGTAAAATCCTGATGTTAATCGGGTCTTGATTCGCTTGACGCTGCTG | 1.05 |
| CCGATTAACATCACGTGAATTCCTGATGTTAATCGGGTCTTGATTCGCTTGACGCTGCTG | 2.84 |
| CCGATTAACATCACGTGATTTCCTGATGTTAATCGGGTCTTGATTCGCTTGACGCTGCTG | 4.11 |
| CCGATTAACATCAAAGGAAATTCTGATGTTAATCGGGTCTTGATTCGCTTGACGCTGCTG | 1.56 |
| CCGATTAACATCAAGTAGTTTCCTGATGTTAATCGGGTCTTGATTCGCTTGACGCTGCTG | 2.37 |
| CCGATTAACATCAAGTAATTTTCTGATGTTAATCGGGTCTTGATTCGCTTGACGCTGCTG | 1.86 |
| CCGATTAACATCAGTGTGCTTCTTGATGTTAATCGGGTCTTGATTCGCTTGACGCTGCTG | 1.67 |
| CCGATTAACATCAATAAATGTACTGATGTTAATCGGGTCTTGATTCGCTTGACGCTGCTG | 1.14 |
| CCGATTAACATCACAAGAATTCCTGATGTTAATCGGGTCTTGATTCGCTTGACGCTGCTG | 1.19 |
| CCGATTAACATCAGGCGGTAAGGTGATGTTAATCGGGTCTTGATTCGCTTGACGCTGCTG | 1.01 |
| CCGATTAACATCACCGAATTTGGTGATGTTAATCGGGTCTTGATTCGCTTGACGCTGCTG | 1.44 |
| CCGATTAACATCAGGAATTCACATGATGTTAATCGGGTCTTGATTCGCTTGACGCTGCTG | 5.7 |
| CCGATTAACATCAAGTTTTTTCCTGATGTTAATCGGGTCTTGATTCGCTTGACGCTGCTG | 1.98 |
| CCGATTAACATCATTTACATTCGTGATGTTAATCGGGTCTTGATTCGCTTGACGCTGCTG | 1.06 |
| CCGATTAACATCAAGGAAAATACTGATGTTAATCGGGTCTTGATTCGCTTGACGCTGCTG | 1.2 |
| CCGATTAACATCAAAATTCCATGTGATGTTAATCGGGTCTTGATTCGCTTGACGCTGCTG | 1.36 |

| Sequence | binding signal [z-score] |
| --- | --- |
| CCGATTAACATCACGTAAATCCATGATGTTAATCGGGTCTTGATTCGCTTGACGCTGCTG | 1 |
| CCGATTAACATCAGGAAAACACATGATGTTAATCGGGTCTTGATTCGCTTGACGCTGCTG | 2.56 |
| CCGATTAACATCAGGAAAATTACTGATGTTAATCGGGTCTTGATTCGCTTGACGCTGCTG | 1.67 |
| CCGATTAACATCAAAAAAATTACTGATGTTAATCGGGTCTTGATTCGCTTGACGCTGCTG | 3.61 |
| CCGATTAACATCAAATAATTTCCTGATGTTAATCGGGTCTTGATTCGCTTGACGCTGCTG | 1.21 |
| CCGATTAACATCAGGAATATACATGATGTTAATCGGGTCTTGATTCGCTTGACGCTGCTG | 2.59 |
| CCGATTAACATCAAATATTTTCCTGATGTTAATCGGGTCTTGATTCGCTTGACGCTGCTG | 1.09 |
| CCGATTAACATCAGAAAATTACATGATGTTAATCGGGTCTTGATTCGCTTGACGCTGCTG | 3.43 |
| CCGATTAACATCACGAAAAATCCTGATGTTAATCGGGTCTTGATTCGCTTGACGCTGCTG | 1.48 |
| CCGATTAACATCAGTAAAATCCATGATGTTAATCGGGTCTTGATTCGCTTGACGCTGCTG | 1.44 |
| CCGATTAACATCACCCGAGTGCGTGATGTTAATCGGGTCTTGATTCGCTTGACGCTGCTG | 1.01 |
| CCGATTAACATCAGTAAACTCCATGATGTTAATCGGGTCTTGATTCGCTTGACGCTGCTG | 1.1 |
| CCGATTAACATCAGGAAAATACATGATGTTAATCGGGTCTTGATTCGCTTGACGCTGCTG | 4.66 |
| CCGATTAACATCAGTGAATTCCATGATGTTAATCGGGTCTTGATTCGCTTGACGCTGCTG | 2.81 |
| CCGATTAACATCAAGTACAACGGTGATGTTAATCGGGTCTTGATTCGCTTGACGCTGCTG | 1.44 |
| CCGATTAACATCAAATAAATTCCTGATGTTAATCGGGTCTTGATTCGCTTGACGCTGCTG | 1.27 |
| CCGATTAACATCAGGAAAAACACTGATGTTAATCGGGTCTTGATTCGCTTGACGCTGCTG | 2.61 |
| CCGATTAACATCAGGCCTTTCCATGATGTTAATCGGGTCTTGATTCGCTTGACGCTGCTG | 1.71 |
| CCGATTAACATCATAAAAAAAAATGATGTTAATCGGGTCTTGATTCGCTTGACGCTGCTG | 1.27 |
